High-throughput results deposited in PubChem BioAssay by National Center for Advancing Translational Sciences (NCATS).
PINK1 modulator – changes PINK1 expression. PINK1 immunofluorescence, high-content cytometry, 24 h. Potency, µM (doses to about 76.6 µM), for the others: top-dose activation (PINK1 increase), actives largely listed as activators. 410,000 compounds, 0.2% hits; active = well fitted activation curve with a large enough effect; inconclusive = small, poorly fitted or top-dose-only effect; cell line not stated here; also: % of control where 0% means no effect; nearly all actives have a fitted effect of over 65% in size
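Stable cell line, 250 cells/well, 12 h attachment; compounds pinned at 5 concentrations, 24 h; CCCP control. Fixed with nuclear dye, primary antibodies 12 h at 10 degrees C, secondary plus cell stain; laser-scanning cytometer read.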
TSG101-PTAP inh – blocks PTAP/TSG101 interaction to inhibit HIV-1 budding. Fluorescence polarization, FITC-PTAP peptide / Tsg101 binding. 340,000 tested, under 10 active. Potency, µM (series often up to 115 µM), for the others: at the highest dose activity change, negative = inhibition, most hits filed as inhibitors. Q99816; active = well fitted inhibition curve with a large enough effect in the main read-out, with a control signal flat, not every such curve was filed as active; inconclusive = small, poorly fitted or top-dose-only effect, or effect the other way, or a change in a side signal; inactive = no such curve, though single readings can be large or run the other way; also: % of control where 0% means no effect
Target sequence (Q99816 whole entry, looked up): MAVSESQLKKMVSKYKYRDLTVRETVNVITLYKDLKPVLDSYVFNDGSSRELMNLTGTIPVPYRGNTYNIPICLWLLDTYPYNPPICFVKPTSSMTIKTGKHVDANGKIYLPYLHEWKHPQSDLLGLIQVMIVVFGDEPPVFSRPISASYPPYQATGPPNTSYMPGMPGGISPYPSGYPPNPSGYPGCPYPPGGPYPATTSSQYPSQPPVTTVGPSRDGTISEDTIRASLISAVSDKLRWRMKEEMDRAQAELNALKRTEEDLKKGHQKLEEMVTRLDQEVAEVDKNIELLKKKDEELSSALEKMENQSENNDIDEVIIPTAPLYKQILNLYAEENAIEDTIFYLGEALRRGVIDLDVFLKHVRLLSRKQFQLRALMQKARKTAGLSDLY
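Fluorescence anisotropy tracks displacement of a FITC-tagged PTAP peptide (50 nM) from the Tsg101 binding domain (10 uM), following a 20 min room-temperature incubation at pH 7.5.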
MCF10A rerep – DNA re-replication induction in MCF 10a cells | Potency, µM (series often up to 46.1 µM), for inactives: top-dose activity, positive = re-replication, most hits filed as activators | MCF 10A DNA re-replication, Hoechst nuclear intensity, 48 h | 350,000 compounds, 2.9% hits; also: % of control where 0% means no effect; nearly all actives have a fitted effect of over 50% in size
KB-V1 MDR tox – kills drug-selected multidrug resistant KB-V1 cells | KB-V1 MDR cells viability, CellTiter-Glo, 72 h | Potency, µM (top dose mostly 46.1 µM), most hits filed as cytotoxic | 400,000 compounds, 3.4% hits; also: % is scaled to controls: 0 for no effect and ±100 for the full control effect; nearly all actives have a fitted effect of over 60% in size
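Drug-selected KB-V1 cells, grown in DMEM lacking phenol red with 10% FBS, receive compound titrations; after three days at 37 degrees C, surviving cell ATP is quantified by CellTiter-Glo luminescence and responses normalized and curve-fitted.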
SW480 rerep – DNA re-replication induction in SW480 cells; Potency, µM (top dose mostly 46.1 µM), inactives show at the highest dose re-replication activation, most hits filed as activators; SW480 DNA re-replication, Hoechst DNA content imaging, 48 h; 340,000 compounds, 1.8% hits; also: % of control where 0% means no effect; nearly all actives have a fitted effect of over 55% in size
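Image-based DNA-content assay: after two days of treatment, nuclei were labelled with the DNA dye Hoechst and imaged, and hits were compounds raising the count of nuclei showing high fluorescence intensity.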
KB-3-1 tox – kills parental KB-3-1 adenocarcinoma cells. KB-3-1 viability, CellTiter-Glo ATP luminescence, 72 h. Potency, µM (highest dose often 46.1 µM), hits mostly cytotoxic. 400,000 compounds, 1.4% hits. AID 1347075; also: % is scaled to controls: 0 for no effect and ±100 for the full control effect; nearly all actives have a fitted effect of over 60% in size
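KB-3-1 parental drug-naive adenocarcinoma cells in DMEM/10% FBS, incubated 72 h at 37 C with pin-transferred compounds across a concentration series. Viability by CellTiter-Glo luminescence; concentration-response curves fitted after normalization.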
* = called active by the depositor; i = inactive; ? = inconclusive; . = no result shown; ! = a repeat was not active; [ ] = another dose, or the depositor's remark. An excerpt weighted towards active compounds, which were near 6.8% of everything screened. Unless noted, calls follow the shape of the dose curve; as a rule, active = well fitted curve in the direction sought with a large enough effect; inconclusive = small, poorly fitted or top-dose-only effect, or another doubt; inactive = no such curve, though single readings can be large; an effect the other way counts as inactive or inconclusive. Potency is read from the fitted curve at half-maximal effect.

SMILES	PINK1 modulator	TSG101-PTAP inh	MCF10A rerep	KB-V1 MDR tox	SW480 rerep	KB-3-1 tox
Nc1ccc(C#Cc2ccc3c(=O)c4ccccc4oc3c2)cc1	5%	-1%	?	?	16µM*	i
Cc1ccc(-c2csc(Cc3nc(-c4ccc5c(c4)CCC(=O)N5)cs3)n2)cc1	0%	-5%	7%	?	3%	i
COc1cc(-c2nc(C)cnc2C)cc2c1OCCN(C(=O)Cc1cc(OC)c(OC)c(OC)c1)C2	0%	.	.	.	.	.
Cc1ccc(S(=O)(=O)N(CC(O)Cn2c3ccccc3c3ccccc32)c2cccc(C(=O)NCCO)c2)cc1 (stereo unspecified)	10%	.	.	i	.	?
O=C(C1CC1)N1CCC(c2nc(-c3ccc(S(=O)(=O)N4CCCC4)cc3)no2)CC1	-1%[38.3 µM]	-8%	0%	?	-4%	i
CCOc1ccc(Br)cc1C1=CC(=O)C[C@H](c2ccc(OC)cc2)C1	7%	-11%	2.9µM*	16µM*	7.3µM*	5.8µM*
COc1cccc2sc(N(CCCN(C)C)C(=O)c3ccc(S(=O)(=O)N4CCc5ccccc5C4)cc3)nc12	2%	-4%	?	i	?	i
COc1cc(-c2c(CCO)sc3ccccc23)cc(OC)c1OC	8%	.	.	21µM*	.	?
CCCCOc1cccc(C(=O)N(Cc2cccs2)c2ccc(OC)cc2)c1	4%	.	.	.	.	.
CC(Sc1nc2ccccc2c(=O)n1C)C(=O)Nc1ccc2c(c1)OCCO2 (stereo unspecified)	0%	-1%	?	i	?	?
CCOC(=O)c1csc(NC(=O)c2cc(OC)c(OC)c(OC)c2)n1	2%	-5%	?	?	0.23µM*	i
O=[N+]([O-])c1ccccc1C1Nc2cccc3cccc(c23)N1	4%	-5%	18%	i	?	i
O=[N+]([O-])c1ccc(/C=C/c2ccc3ccccc3n2)cc1	1%	-2%	15%	i	-13%	i
COc1ccccc1N1CCN(C(=O)c2cc(-c3cccs3)on2)CC1	2%	-1%	12%	18µM*	-7%	i
O=C(NCc1ccc(F)cc1)C1CCCN(c2nc3ccsc3c(=O)s2)C1 (stereo unspecified)	4%	-5%	12µM*	?	?	i
CC(C)c1ccc(NC(=O)[C@H](Cc2c[nH]c3ccccc23)NC(=O)[C@@H]2Cc3ccccc3CN2)cc1	0%	0%	21µM*	i	?	?
O=C(O)c1ccc(N/N=C/C2=Cc3ccccc3OC2)cc1	8%	-1%	15µM*	i	?	i
O=C(O)CSc1cccc[n+]1[O-]	-1%	0%	-1%	i	-5%	i
O=C(NC1CCCCC1)c1ccc([N+](=O)[O-])o1	-1%	-1%	16µM*	?	?	?
O=C(Nc1ccc(OC(F)(F)F)cc1)N1CCc2nc(NCc3cccc(Oc4ccccc4)c3)ncc2C1	?	.	.	13µM*	.	?
O=C(Nc1cccc(F)c1)N1CC[C@@]2(CCCN(C(=O)c3cc(C(F)(F)F)cc(C(F)(F)F)c3)C2)C1	1%	.	.	.	.	.
C=C1C(=O)CC2=C1[C@](Cc1ccc(F)cc1)(C(=O)OC)N(C(=O)c1ccccc1)C2	7%	.	.	i	.	?
COc1ccc(Sc2nc(-c3ccccn3)ncc2OC)cc1	-2%	-2%	?	?	9.2µM*	i
COc1cc(-c2nccc3cc4c(cc23)OCO4)cc(OC)c1OC	3%	0%	15µM*	5.2µM*	5.8µM*	4.1µM*
COc1ccc(NC(=O)c2cc(SC)ccc2Cl)cc1	7%	1%	23%	15µM*	5%	i
SMILES	PINK1 modulator	TSG101-PTAP inh	MCF10A rerep	KB-V1 MDR tox	SW480 rerep	KB-3-1 tox
O=[N+]([O-])c1ccc(NN=C2CCCCC2)c([N+](=O)[O-])c1	7%	-5%	-15%	?	-7%	?
N#Cc1ccc(/C=N/N=C(N)N)cc1	-1%	-6%	-5%	i	-2%	i
COc1ccc(N2CCN(CCCNC(=O)c3nnc(Cc4ccc(F)cc4)o3)CC2)cc1	-2%	.	.	i	.	i
CN1CCC(=NNC(=O)c2cc(-c3ccc(Cl)cc3)n[nH]2)CC1	4%	-2%	18µM*	i	-52%	i
Cn1ncc2c(Nc3ccccc3Cl)nc(Nc3ccccc3Cl)nc21	3%	-1%	18µM*	i	23%	i
CCCCc1c(-c2ccccc2)ncn1CCc1ccccc1OC	?	.	.	10µM*	.	?
O=c1[nH]c(Nc2ccccc2)cc2ccccc12	2%	-11%	13µM*	i	19%	i
CCCCc1nn2c(=O)cc(COC(=O)c3ccc(NC(=O)C(CC)CC)cc3)nc2s1	1%	.	.	.	.	.
CCOc1ccc(NC(=O)c2oc3ccccc3c2NC(=O)C(C)(C)C)cc1	0%	.	.	i	.	i
O=C(C[N+]12CCCc3cccc(c31)CCC2)c1ccc2ccccc2c1	.	.	.	i	.	?
CCC(=O)c1ccc(OCC(=O)N(Cc2nnc(-c3ccccc3Cl)o2)C2CC2)cc1	4%	-2%	2%	?	1%	i
CN1CCN(c2ccc(C(=O)c3cn(-c4ccc(F)c(Cl)c4)nn3)cc2)CC1	2%	-3%	?	?	5%	i
CCOC(=O)c1ccccc1NC(=O)c1ccc(Cl)c(S(=O)(=O)N2CCOCC2)c1	2%[38.3 µM]	-3%	24%	7.3µM*	-4%	i
CN(CC(=O)NC1CCN(Cc2ccccc2)CC1)S(=O)(=O)c1ccc(Br)s1	2%	0%	14%	?	-6%	23µM*
CCc1ccccc1NC(=O)Cn1cc(C(=O)c2ccc(Cl)cc2)c(=O)c2ccc(C)nc21	1%	.	.	i	.	i
CCC1=Nc2cc(C(=O)NCC3CCCO3)ccc2Sc2ccc(Cl)cc21 (stereo unspecified)	1%	-8%	12µM*	i	?	9.2µM*
CCCCNC(=S)NNC(=O)CCn1nc(C)c(Br)c1C	6%[38.3 µM]	-2%	6%	i	8.2µM*	i
CN(C)c1ccc(/C=C/c2ccc3ccccc3n2)cc1	?	-5%	5.2µM*	7.3µM*!	23µM*	8.2µM*!
CC1(C)CC(C(=O)N2CCOc3ccc(CN4CCN(Cc5ccccn5)CC4)cc3C2)CCO1 (stereo unspecified)	0%	.	.	.	.	.
